From PubChem BioAssay (Tox21)
Inconclusive results are not listed. The source made the active and inactive calls. Unless noted, the call rests on the fitted dose curve. Square brackets hold non-standard residues; d marks the D form. Peptide text beside a SMILES is read from it. * marks the point of attachment. Sta = CC(C)C[C@H](N)[C@@H](O)CC(=O)O; Isovaleryl = CC(C)CC(=O)*

Legend:
[1] = Nuclear factor erythroid 2-related factor 2/antioxidant responsive element (Nrf2/ARE) small molecule agonists: qHTS cell viability counter screen in human keratinocytes (AID 1919968; active means well fitted curve in the direction sought with a large enough effect in the repeat runs; an effect the other way counts as inactive or inconclusive; further: nearly all actives have a fitted effect of over 55% in size)
Method in brief: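 Cytotoxicity was multiplexed with the Nrf2/ARE luciferase assay in the same wells. Stably transfected HaCaT keratinocytes were treated with test compounds for 23 h at 37 C. Cell viability was then measured by CellTiter-Fluor fluorescence.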

[2] = Nuclear factor erythroid 2-related factor 2/antioxidant responsive element (Nrf2/ARE) small molecule agonists: luciferase reporter gene qHTS assay in human keratinocytes (AID 1919969); further: nearly all actives have a fitted effect of over 35% in size
[3] = biological target: Gonadotropin-releasing hormone receptor (Homo sapiens) (UniProt P30968); test: Human gonadotropin-releasing hormone receptor (GnRHR) small molecule agonists, calcium flux assay in GnRHR-HEK293 cells (AID 1920063); further: nearly all actives have a fitted effect of over 35% in size
Method in brief: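 Agonist activity was measured as intracellular calcium flux in HEK293 cells engineered to stably express human GnRHR. After dye loading for 1 hour at 37 C, compounds in DMSO were added and fluorescence was followed for 3 minutes.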

[4] = biological target: KiSS-1 receptor (Homo sapiens) (UniProt Q969F8); test: Human kisspeptin (KISS1R) small molecule agonists, calcium flux assay in KISS1R-HEK293 cells (AID 1920064; active means well fitted curve in the direction sought with a large enough effect in the repeat runs; an effect the other way counts as inactive or inconclusive)
Method in brief: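 Agonist activity is monitored as intracellular calcium rise in engineered HEK293 cells carrying human KISS1R. Cells are dye-loaded for 1 h at 37 C before compound addition, and fluorescence is recorded for 3 min.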

[5] = G protein-coupled receptor (GPCR) small molecule agonists, calcium flux assay: HEK293 wild type cell line counter screen (AID 1920065)
Method in brief: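 Seed cells, incubate 18 h (37 C, 5% CO2); add calcium dye, 1 h at 37 C; pin-transfer compounds, ATP control or DMSO; read fluorescence 480/540 nm each second for 3 min.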

[6] = p53 small molecule agonists, cell-based qHTS assay with human liver microsomes (AID 1963577);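 further: p53 response element beta-lactamase reporter cells with liver microsomes plus NADPH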
Method in brief: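 Reporter activation was measured by LiveBLAzer fluorescence intensity in p53RE-bla cells, which had been exposed to compounds for 16 h at 37 C alongside 0.5 mg/mL human liver microsomes and 0.5 mg/mL NADPH (final concentrations).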

[7] = p53 small molecule agonists, cell-based qHTS assay with rat liver microsomes (AID 1963578)
Method in brief: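 Compound in DMSO added to p53RE-bla cells 5 h post-plating; rat microsomes/NADPH 0.5 mg/mL final; 16 h, 37 C; LiveBLAzer 2 h RT.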

[8] = p53 small molecule agonists, cell-based qHTS assay with human liver microsomes: qHTS cell viability counter screen (AID 1963579); further: nearly all actives have a fitted effect of over 45% in size
Method in brief: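 HLM-supplemented (0.5 mg/mL final) and NADPH-supplemented (0.5 mg/mL final) p53RE-bla cultures, 4,000 cells per well, were dosed with compounds in DMSO for 16 h at 37 C; luminescent ATP detection (CellTiter-Glo, 30 min, room temperature) quantified surviving cells.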

[9] = p53 small molecule agonists, cell-based qHTS assay with rat liver microsomes: qHTS cell viability counter screen (AID 1963580); further: nearly all actives have a fitted effect of over 45% in size
Method in brief: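 Rat liver microsome (0.5 mg/mL final) and NADPH (0.5 mg/mL final) co-incubation with compounds for 16 h at 37 C on HCT-116 p53RE-bla cells; cytotoxicity taken from intracellular ATP luminescence.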

[10] = p53 small molecule agonists, cell-based qHTS assay: qHTS cell viability counter screen (AID 1963581); further: nearly all actives have a fitted effect of over 45% in size
Method in brief: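 Viability was counter-screened in parallel with the p53 agonist reporter by measuring intracellular ATP luminescence in the same HCT-116 p53RE-bla wells after 16 h compound treatment at 37 C.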

[11] = p53 small molecule agonists, cell-based qHTS assay (AID 1963582; active means well fitted activation curve with a large enough effect in the signal ratio in the repeat runs, not every such curve was filed as active; the % refers to the signal ratio)
Method in brief: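 Cells carrying a p53-responsive bla reporter are treated with test compounds for 16 h at 37 C; beta-lactamase activity is then detected with LiveBLAzer B/G FRET substrate after 2 h at room temperature.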

[12] = cAMP Responsive Elements (CRE) small molecule agonists, cell-based qHTS assay (AID 1963590)
Method in brief: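 Cells carrying a CRE-driven beta-lactamase reporter (HEK 293T) are seeded, incubated overnight (18 h), and treated with test compounds for 3 h at 37 C; reporter activity is then detected with a FRET substrate after 2 h at room temperature.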

[13] = cAMP Responsive Elements (CRE) small molecule antagonists, cell-based qHTS assay (AID 1963591; active means well fitted inhibition curve with a large enough effect in the signal ratio in the repeat runs, not every such curve was filed as active; the % refers to the signal ratio)
Method in brief: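 Cells (CRE-bla HEK 293T, DMEM with 10% dialyzed FBS and 25 mM HEPES) are seeded and incubated 18 h. Compounds are added with NKH477 agonist at 0.25 uM final for 3 h, then FRET substrate for 2 h.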

[14] = biological target: D(2) dopamine receptor (Homo sapiens) (UniProt P14416); test: Dopamine D2 receptor (DRD2) small molecule agonists, cell-based qHTS assay (AID 1963594); further: nearly all actives have a fitted effect of over 35% in size
Method in brief: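 cAMP accumulation in DRD2-HEK293 cells measured by HTRF after 1 h detection; compounds added 10 min before NKH477 (200nM […]) forskolin-analogue stimulation, 30 min at room temperature, with Ro20-1724 present at 0.1 mM final.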

[15] = biological target: D(2) dopamine receptor (Homo sapiens) (UniProt P14416); test: Dopamine D2 receptor (DRD2) small molecule antagonists, cell-based qHTS assay (AID 1963595; active means well fitted inhibition curve with a large enough effect in the signal ratio in the repeat runs, with a control signal flat; the % refers to the signal ratio)
Method in brief: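 In this cell-based antagonist screen, compounds act for 10 min at room temperature before a 30 min challenge with 12 nM quinpirole and 200 nM NKH477. cAMP is quantified by HTRF competition in DRD2-HEK293 cells containing 0.1 mM Ro20-1724.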

[16] = biological target: Beta-2 adrenergic receptor (Homo sapiens) (UniProt P07550); test: Adrenergic beta2 receptor (ADRB2) small molecule antagonists, cell-based qHTS assay (AID 1963592); further: series mostly up to about 92 µM; nearly all actives have a fitted effect of over 50% in size
Method in brief: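 Assay format: CHO-ADRB2 cells, 18-20hr seeding at 37C/5% CO2, then compound plus 1nM isoproterenol agonist mix for 0.5hr RT. Homogeneous time-resolved fluorescence cAMP detection after 1hr, expressed as 665/615 nm ratio.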

[17] = biological target: Beta-2 adrenergic receptor (Homo sapiens) (UniProt P07550); test: Adrenergic beta2 receptor (ADRB2) small molecule agonists, cell-based qHTS assay (AID 1963593);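 further: CHO cells stably overexpressing human ADRB2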
Method in brief: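 CHO cells stably over-expressing ADRB2 were plated overnight at 37C, then dosed with compounds plus a stimulation mix containing 100uM IBMX and 25uM Ro-20-1724 for 0.5hr at room temperature. cAMP was measured by HTRF competition, 1hr.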

Measured: Potency

Chain of D(2) dopamine receptor (Homo sapiens) (P14416 whole entry, looked up): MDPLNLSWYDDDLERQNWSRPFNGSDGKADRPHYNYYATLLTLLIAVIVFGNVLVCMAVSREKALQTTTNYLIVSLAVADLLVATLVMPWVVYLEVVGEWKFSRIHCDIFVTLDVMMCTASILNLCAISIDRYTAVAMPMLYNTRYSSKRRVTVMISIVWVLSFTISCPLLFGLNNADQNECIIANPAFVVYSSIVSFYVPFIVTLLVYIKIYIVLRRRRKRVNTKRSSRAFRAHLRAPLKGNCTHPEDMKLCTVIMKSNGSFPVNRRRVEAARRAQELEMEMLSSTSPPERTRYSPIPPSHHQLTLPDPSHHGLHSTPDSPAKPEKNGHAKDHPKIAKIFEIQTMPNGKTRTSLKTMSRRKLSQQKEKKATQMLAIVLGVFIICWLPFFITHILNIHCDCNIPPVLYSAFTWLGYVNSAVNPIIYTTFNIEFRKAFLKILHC
Chain of Gonadotropin-releasing hormone receptor (Homo sapiens) (P30968 whole entry, looked up): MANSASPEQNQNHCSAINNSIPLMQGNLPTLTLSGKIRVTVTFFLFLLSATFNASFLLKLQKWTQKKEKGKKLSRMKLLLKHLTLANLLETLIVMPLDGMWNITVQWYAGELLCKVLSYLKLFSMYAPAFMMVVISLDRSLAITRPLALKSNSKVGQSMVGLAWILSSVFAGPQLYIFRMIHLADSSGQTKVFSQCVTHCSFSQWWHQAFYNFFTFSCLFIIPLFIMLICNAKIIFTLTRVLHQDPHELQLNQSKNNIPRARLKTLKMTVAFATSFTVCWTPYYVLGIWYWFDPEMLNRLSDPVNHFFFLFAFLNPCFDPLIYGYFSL
Chain of KiSS-1 receptor (Homo sapiens) (Q969F8 whole entry, looked up): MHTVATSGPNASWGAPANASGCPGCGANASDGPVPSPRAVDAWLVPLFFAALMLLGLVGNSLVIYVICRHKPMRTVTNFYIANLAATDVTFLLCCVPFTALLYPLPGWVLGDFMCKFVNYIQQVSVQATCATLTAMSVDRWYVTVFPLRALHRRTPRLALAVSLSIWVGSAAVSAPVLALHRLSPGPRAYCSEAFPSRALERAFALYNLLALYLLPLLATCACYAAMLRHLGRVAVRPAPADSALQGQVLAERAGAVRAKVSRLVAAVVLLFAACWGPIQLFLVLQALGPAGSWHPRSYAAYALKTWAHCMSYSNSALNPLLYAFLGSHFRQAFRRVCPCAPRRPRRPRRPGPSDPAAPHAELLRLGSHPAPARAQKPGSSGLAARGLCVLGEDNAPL
Chain of Beta-2 adrenergic receptor (Homo sapiens) (P07550 whole entry, looked up): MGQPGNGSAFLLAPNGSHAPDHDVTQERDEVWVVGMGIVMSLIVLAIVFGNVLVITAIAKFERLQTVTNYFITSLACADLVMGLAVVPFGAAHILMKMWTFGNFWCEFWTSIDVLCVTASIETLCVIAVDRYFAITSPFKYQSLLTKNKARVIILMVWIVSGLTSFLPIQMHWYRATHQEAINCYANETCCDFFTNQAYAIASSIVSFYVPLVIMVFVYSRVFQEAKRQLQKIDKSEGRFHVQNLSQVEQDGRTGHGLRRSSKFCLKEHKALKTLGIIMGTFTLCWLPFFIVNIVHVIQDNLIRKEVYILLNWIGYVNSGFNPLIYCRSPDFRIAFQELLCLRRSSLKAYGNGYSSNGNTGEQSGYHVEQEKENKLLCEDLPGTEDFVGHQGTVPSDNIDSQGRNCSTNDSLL

CCn1cc(C(=O)O)c(=O)c2cc(F)c(N3CCNCC3)nc21
not listed: [16] | [17]
inactive: all other assays above

Cc1cn[nH]c1
not listed: [14]
inactive: all other assays above

Nc1nc(N)nc(-c2cc(Cl)ccc2Cl)n1
not listed: [14] | [17]
inactive: all other assays above

NC(=O)NC(=O)Cc1ccccc1
not listed: [13]
inactive: all other assays above

COc1cc(C(=O)NC2CCCNC2)cc(OC)c1OC (centres undefined)
not listed: [17]
inactive: all other assays above

CN1CCC(=C2c3ccccc3CC(=O)c3sccc32)CC1
not listed: [17]
inactive: all other assays above

CC(C)CC(=O)N[C@H](C(=O)N[C@H](C(=O)N[C@@H](CC(C)C)[C@@H](O)CC(=O)N[C@@H](C)C(=O)N[C@@H](CC(C)C)[C@@H](O)CC(=O)O)C(C)C)C(C)C (Isovaleryl-VV[Sta]A[Sta]-OH)
not listed: [12] | [17]
inactive: all other assays above
